In PubChem BioAssay AID493170 (National Center for Advancing Translational Sciences (NCATS), 2011):
Results filed as inconclusive are left out. Calls of active or inactive are those of the source. Calls follow the shape of the dose curve; as a rule, active = well fitted inhibition curve with a large enough effect; inconclusive = small, poorly fitted or top-dose-only effect, or effect the other way; inactive = flat fitted curve, though single readings scatter.

biological target: Ubiquitin carboxyl-terminal hydrolase 2 (Homo sapiens) (UniProt O75604); assay: Ub-rhodamine 110 based assay for inhibitors Ubiquitin-specific Protease USP2a; settings: USP2a Ub-rhodamine110 cleavage, fluorescence; series mostly up to 38.3 µM; activity change, negative = inhibition: at the top concentration; also: nearly all actives have a fitted effect of over 50% in size
Sequence (O75604 whole entry, looked up): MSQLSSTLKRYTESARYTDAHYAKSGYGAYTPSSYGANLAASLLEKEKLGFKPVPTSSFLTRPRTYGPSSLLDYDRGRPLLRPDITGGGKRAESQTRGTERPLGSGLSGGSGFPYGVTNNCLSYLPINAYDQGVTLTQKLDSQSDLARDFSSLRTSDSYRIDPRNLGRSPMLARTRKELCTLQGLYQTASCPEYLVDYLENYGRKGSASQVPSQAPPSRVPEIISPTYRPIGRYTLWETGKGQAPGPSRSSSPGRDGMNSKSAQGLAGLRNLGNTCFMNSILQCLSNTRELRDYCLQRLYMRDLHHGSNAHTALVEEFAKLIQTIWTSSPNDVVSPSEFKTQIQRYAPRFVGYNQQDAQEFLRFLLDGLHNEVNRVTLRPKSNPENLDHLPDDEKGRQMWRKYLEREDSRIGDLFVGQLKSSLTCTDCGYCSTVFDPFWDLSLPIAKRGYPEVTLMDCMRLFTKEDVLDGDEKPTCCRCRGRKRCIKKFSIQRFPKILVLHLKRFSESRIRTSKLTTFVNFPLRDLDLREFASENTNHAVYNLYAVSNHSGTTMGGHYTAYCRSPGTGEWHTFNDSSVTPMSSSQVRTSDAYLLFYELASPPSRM
How it was run: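 5 nM USP2a preincubated with compounds for 30 min at RT in 20 mM Tris-HCl pH 8.0, 2 mM CaCl2, 2 mM beta-mercaptoethanol, 0.05% CHAPS. Cleavage of 150 nM Ub-rhodamine 110 read kinetically (Ex 485/Em 531) for 7 min.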
% is scaled to controls: 0 for no effect and ±100 for the full control effect; potency is read from the fitted curve at half-maximal effect.

Activity change, negative = inhibition, inactive:
Cc1ccc(C(=O)N/C(=C/c2cccs2)C(=O)NCc2ccco2)cc1 2.38%, CC1(C(=O)O)Sc2[nH]c(=O)sc2C2c3ccccc3OC(=O)C21 (centres undefined) 9.19%, O=C(NCC(c1cccnc1)N1CCN(c2ccc(F)cc2)CC1)OCc1ccccc1 (centres undefined) -5.52%, CC(C)OCCCNC(=O)c1c(N)n(/N=C/c2ccccn2)c2nc3ccccc3nc12 -3.72%, c1ccc(-c2ccccc2OCCCN2CCOCC2)cc1 3.46%, COc1ccc(-c2nnn(CC(=O)N3CCOCC3)n2)cc1 -7.05%, CCOc1ccc2[nH]c(=O)c(CN(CCc3ccccc3)C(=O)c3cnccn3)cc2c1 -0.958%, Cc1ccc(S(=O)(=O)Nc2cc(C)c(O)c(S(=O)(=O)c3ccc(C)cc3)c2)cc1 -10.6%, CCCC(c1nnnn1Cc1ccc(OC)cc1)N1CCC(C(N)=O)CC1 (centres undefined) -9.57%, O=c1cc(CO)oc(CN2CCN(Cc3ccccc3)CC2)c1O -1.31%, COc1ccc(S(=O)(=O)N2CCCC2C(=O)NCc2cccs2)cc1 (centres undefined) -3.06%, COc1ccc(NC(=S)NC(=O)/C=C/c2ccco2)cc1 -1.65%, COc1ccc(C(=O)OCC(=O)c2c[nH]c3ccccc23)c(OC)c1 -10.9%, COCc1cc(C)nc(OCC(=O)N/N=C\c2cc(C)n(-c3cccc(C(F)(F)F)c3)c2C)c1C#N -13.8%, CC1CC(C)CN(C(=O)CSc2nnc(-c3ccc(Cl)cc3)o2)C1 (centres undefined) 1.57%, COc1ccccc1C(=O)n1nc(-c2cccnc2)nc1NCc1ccccc1 -20.8%, CCCCCCCCCCOC(=O)Cn1c(COc2ccccc2C)[n+](C)c2ccccc21 -27.5%, CCOc1ccc2[nH]c(=O)c(CN(Cc3cccs3)Cc3nnnn3C(C)(C)CC)cc2c1 -23%, CCCCCCCCCCOC(=O)Cn1c(COc2cccc(C)c2)[n+](C)c2ccccc21 -8.36%, COc1ccccc1N1CCN(c2cc(C)nc3nc(C)nn23)CC1 -3.98%, Cn1c(C(=O)NCCN2CCOCC2)cc2c(=O)n(C)c3ccccc3c21 -0.21%, COc1ccc(NC(=O)C2CC(=O)OC2c2ccccc2)cc1 (centres undefined) -14.6%, O=C(O)CC(C(=O)O)N1C(=O)/C(=C/C=C/c2ccco2)SC1=S (centres undefined) -23.9%, Cc1ccc(N2CCN(C(=O)CCc3nc4ccccc4[nH]3)CC2)c(C)c1 -1.09%, O=C(CSCc1cnn(-c2ccccc2)c1-n1cccc1)NCC1CCCO1 (centres undefined) 0.658%, O=C(c1ccccc1)N1CCN(C(=O)N2CCCCC2)CC1 0.808%, O=C1CS/C(=C/C(=O)c2ccccc2)N1 -10.4%, CCC(=O)c1ccc(OCC(=O)NC2CCN(Cc3ccccc3)CC2)cc1 -5.4%, O=C1OC[C@@H]2CCCN2C(=O)[C@@H](CC(=O)N(CCO)Cc2ccccc2)C/C=C\C[C@@H]1Cc1ccc(F)cc1 -2.99%, CN1CCN(CCC(=O)N/N=C/c2cc([N+](=O)[O-])ccc2O)CC1 -4.22%, C=CCn1c(Br)nc2c1c(=O)n(C)c(=O)n2C 15.6%

Potency, active:
C=CCSC1=N/C(=C\C=C\c2ccco2)C(=O)S1 10 µM, Cc1cc(NS(=O)(=O)c2ccc(Nc3nc(-c4ccc(C)c(C)c4)cs3)cc2)no1 10 µM, CCCCCCCCCCCCCCCC[N+](C)(C)CCN(Cc1ccc(OC)cc1)c1ncccn1 11.2 µM, O=C(/C(=N/N=C/c1ccc(O)c(O)c1O)c1ccccc1)c1ccccc1 2.51 µM, O=C(NCCc1ccccc1)c1ccc2nc(-c3ccco3)c(-c3ccco3)nc2c1 5.01 µM, O=C(Nc1ccc2nc(-c3ccco3)c(-c3ccco3)nc2c1)N1CCN(c2ccccn2)CC1 3.55 µM, Cc1noc(/C=C/c2ccco2)c1S(=O)(=O)N1CCC(C(=O)N(C)Cc2ccccc2)CC1 10 µM, COc1ccc2[nH]c(=O)c(CN(C3CCCCC3)C(c3nnnn3Cc3ccco3)C(C)C)cc2c1 (centres undefined) 3.98 µM
